Measured values: PubChem BioAssay (NCI)
About 83,000 compounds went through this panel and 20% of them were active in at least one assay; those are over-represented in the sample as a whole.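 Activity criterion: percent growth below 10, measured after cells in 96-well plates were exposed to a single compound concentration for 48 hours.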 A number with no mark means an inactive call. The source made the active and inactive calls.

Tested on: MDA-MB-468 breast
Assay: NCI-60 one-dose screen, 48 h (100 = growth as untreated, 0 = no growth, -100 = all killed)
Details: 10 µM unless noted

| SMILES | growth |
| --- | --- |
| COc1ccc2c(c1)oc1c(C)c3c(c(C)c12)C(=O)N(CCOS(C)(=O)=O)C3=O | 127% |
| Cc1c(Cl)cccc1NC(=O)c1sc2nc3c(cc2c1N)CN(Cc1ccccc1)CC3 | 29.1% |
| COc1ccc2nc3cc(Cl)ccc3c(N3CCN(c4ccnc(N5CCOCC5)n4)CC3)c2c1 | -54.8% (active) |
| COc1ccc2c(=O)c(OC)c(-c3cc(OC)c(OC)c(OC)c3)oc2c1 | 86.5% |
| Cc1ccc2c(N/N=C\c3ccco3)cc(C)nc2n1 | 70.2% |
| Nc1nc(-c2ccnc(Cl)c2)nn1-c1nc2ccccc2s1 | 107% |
| O=C(O)CCCc1cnc2c3sccc3nc(SCc3c(Cl)cccc3Cl)n12 | 60.9% |
| Cc1nn(-c2ccccc2)c2nc(C)n(-c3ccc(Br)cc3)c(=O)c12 | -5.99% (active) |
| Cc1ccc(-c2cc(-c3nnc(SCC(=O)c4ccccc4)o3)c3ccccc3n2)cc1 | 115% |
| Cc1ccc2[nH]c3ccccc3c2c1 | 100% |
| COc1cc(-c2n[nH]nc2-c2ccccn2)cc(OC)c1OC | 104% |
| C=C(C)[C@@H]1CC[C@]2(C(=O)O)CC[C@]3(C)[C@H](CC[C@@H]4[C@@]5(C)C/C(=C/c6ccccn6)C(=O)C(C)(C)[C@@H]5CC[C@]43C)[C@@H]12 | 9.64% (active) |
| Cc1ccc[n+](CC(=O)c2cccc3ccccc23)c1 | 80.2% |
| CCN(CC)c1ccc2c(c1)OS(=O)(=O)N=C2 | 111% |
| CCN(CC)Cc1cc(Nc2nc(NC3CCC(N(C)C)CC3)c3ccccc3n2)ccc1OC (stereo not given) | -15.1% (active) |
